# Beta2AR agonist: human beta-2 adrenergic receptor agonism by FAP; Am2.2-beta2AR cells, FAP receptor internalization, flow cytometry; response, % (no concentration beside the values); hit rate 0.43% among 340,000;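 active = response above a set limit, near 3 SD of response in nonfluorescent compounds, cut at about 42% in these data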
# Target sequence (P07550 whole entry, looked up): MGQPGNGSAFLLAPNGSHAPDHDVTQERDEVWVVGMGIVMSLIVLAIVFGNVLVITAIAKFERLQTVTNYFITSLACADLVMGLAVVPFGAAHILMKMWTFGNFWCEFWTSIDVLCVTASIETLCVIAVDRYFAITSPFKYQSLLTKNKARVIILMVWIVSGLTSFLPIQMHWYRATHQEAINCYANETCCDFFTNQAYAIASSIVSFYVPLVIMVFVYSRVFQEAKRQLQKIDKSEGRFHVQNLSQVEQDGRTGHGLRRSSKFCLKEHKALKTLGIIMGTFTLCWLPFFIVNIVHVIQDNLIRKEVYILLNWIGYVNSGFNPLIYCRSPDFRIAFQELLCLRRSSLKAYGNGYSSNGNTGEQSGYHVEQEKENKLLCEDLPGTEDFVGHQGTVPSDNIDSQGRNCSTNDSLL
# MEKK2wt PB1 HTS: raises or lowers MEK5 binding to wildtype human MEKK2 PB1 domain; bead flow cytometry, Alexa488-MEK5 binding to MEKK2 WT; actives lie on both sides; binding response (% of control), % at 10 µM; hit rate 1.1% among 290,000; AID 1531; in the data active = binding response below about 67% or above about 130%
# MEKK3 PB1 HTS: MEKK3-MEK5 PB1 interaction, increase or decrease | hit rate 1.4% among 290,000 | Q99759 | binding response (% of control), % at 10 µM | bead-based flow cytometry, Alexa488-MEK5 binding to MEKK3; actives lie on both sides; 0 = blocked by unlabeled MEK5, 100 = vehicle;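 active = binding response more than 3 SD above or below the average of its plate-row segment, actives on both sides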;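 also: Alexa488 bead fluorescence after subtracting the streptavidin-only scavenger bead signal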
# GRK2 aptamer HTS: blocks RNA aptamer binding to human GRK2; bead flow cytometry, FAM-aptamer displacement from GRK2; AID 488847; inhibition of aptamer binding, % at 10 µM; hit rate 0.59% among 330,000; P25098;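 active = inhibition of aptamer binding above 40%, roughly 3 SD of noise, on plates passing a quality check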;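 also: median bead fluorescence of bound FAM aptamer so fluorescent compounds give negative values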
# MEKK2mut PB1 HTS: signal of MEK5 binding to mutant human MEKK2 PB1 domain; bead flow cytometry, Alexa488-MEK5 binding to MEKK2 mutant; percent response, % at 10 µM; hit rate 0.35% among 290,000; AID 1530; in the data active = percent response above about 24%, passing the limit was not always enough
# GRK2 CP1: human GRK2 inhibition confirmation, cherry pick 1; shares compounds with GRK2 aptamer HTS; bead-bound GRK2, FAM-aptamer displacement, flow cytometry; aptamer displacement, % at 10 µM; hit rate 4% among 2,000; AID 504451;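 active = aptamer displacement above 40%, near three times the noise of non-fluorescent compounds, on plates passing quality checks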;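 also: negative values mostly reflect intrinsic compound fluorescence rather than true enhancement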
# Aptamer quench 1: counter-screen for GRK2 aptamer inhibitors: fluorescent aptamer quenchers. shares compounds with GRK2 aptamer HTS. Fluorescent RNA aptamer beads, quenching, flow cytometry; hits give high values. fluorescence change (kMESF span), kMESF (test concentration not listed). 110 tested, under 10 active. AID 504521;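 active = compounds whose bead fluorescence drops by more than 37 kMESF across the dose range, marking them as dye quenchers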
# FAM quench CP1: aptamer fluorescence quenching in GRK2 counter-screen; Carboxyfluorescein RNA aptamer on beads, flow cytometry quenching; hits give low values; 2,000 tested, under 10 active; shares compounds with GRK2 aptamer HTS; fluorescence response (% of DMSO), % at 10 µM;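 active = compounds that quench the bead-bound fluorescent RNA probe, cutting fluorescence to under half of the solvent control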;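 also: counterscreen run without GRK2 so only probe quenching by compound is measured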
# GRK2 CP2: confirmation of human GRK2 inhibitors binding RNA aptamer site; shares compounds with GRK2 aptamer HTS; bead-bound GRK2, FAM-aptamer displacement, flow cytometry; inhibition of aptamer binding, % at 10 µM; 360 tested, under 10 active; AID 504782;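 active = inhibition of aptamer binding above 40%, about triple the noise seen with nonglowing compounds, on plates passing quality control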;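 also: negative values mostly come from compounds that fluoresce themselves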
# FAM quench CP2: aptamer fluorescence quenching in GRK2 counter-screen | shares compounds with GRK2 aptamer HTS | fluorescence response vs DMSO, % at 10 µM | carboxyfluorescein RNA aptamer beads, flow cytometry quenching; hits give low values | AID 588494 | 360 tested, under 10 active;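 active = response vs DMSO under 50%, meaning signal dropped by over half, treated as fluorescence quencher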;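 also: labelled aptamer on streptavidin beads without GRK2 as a quench counter-screen; 100% = bead fluorescence of DMSO wells and lower means quenching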
# FAM quench PS1: counter-screen for GRK2 aptamer binding inhibitors: aptamer fluorescence quenching; shares compounds with GRK2 aptamer HTS; Bead-bound FAM RNA aptamer fluorescence quenching, flow cytometry; hits give low values; fluorescence ratio to DMSO, % at 11.1 µM; 35 tested, under 10 active; AID 588496;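 active = compounds that dim the fluorescent label, raw bead signal shifting by over 33 units between lowest and highest dose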
# Active calls of the source: *; i = inactive; / = no result shown. Rows were chosen to be rich in hits. Some 2.9% of all compounds tested hit in one or more screens of this group.
SMILES,Beta2AR agonist,MEKK2wt PB1 HTS,MEKK3 PB1 HTS,GRK2 aptamer HTS,MEKK2mut PB1 HTS,GRK2 CP1,FAM quench CP1,others
O=c1c2ccccc2sc2nc(CCl)nn12,-13.2,/,/,/,/,/,/,
O=C(O)C1Nc2c(O)cc(Cl)c([N+](=O)[O-])c2C2C=CCC12 (configuration not stated),1.7,87.0,94.0,69.0*,-3.0,68.2*,94.8,Aptamer quench 1=-0.6
Cc1ccc(NC(=O)C(=O)NCC2OCCc3ccccc32)cc1 (configuration not stated),0.4,94.0,106.0,2.0,-8.0,/,/,
Cc1ccc(S(=O)(=O)N2CCN(S(=O)(=O)N3CCC(C)CC3)CC2)c(C)c1,-4.3,97.0,101.0,3.0,5.0,/,/,
C=C(C)c1nc(Oc2ccccc2)nc(Oc2ccccc2)n1,13.4,/,/,/,/,/,/,
COc1ccccc1CNS(=O)(=O)CCNC1CC1,-7.8,/,/,/,/,/,/,
O=C(O)C1CC(=O)N(c2ccc3c(c2)OCCO3)C1 (configuration not stated),1.4,113.0,107.0,61.0*,8.0,40.2*,96.8,Aptamer quench 1=-11.5;FAM quench PS1=101.0
COc1ccc(C)cc1NC(=O)c1ccc2c(c1)C(=O)N(Cc1ccncc1)C2=O,-1.8,/,/,79.0*,/,1.7,95.0,
N#CCC(=O)Nc1ccc(C(=O)OCC(=O)N2CCN(C(=O)c3ccco3)CC2)cc1,-6.1,/,/,0.0,/,/,/,
COc1ccc(CC(=O)Nc2nc(-c3ccc(F)c(F)c3)cs2)cc1,-2.7,98.0,100.0,92.0*,-3.0,0.4,96.1,
CC(C)c1ccc(N2C(=O)CC(NNC(=O)c3cccnc3)C2=O)cc1 (configuration not stated),-3.0,93.0,90.0,98.0*,-6.0,2.1,98.3,
COc1ccccc1CN(C)C(=O)C1COc2ccccc2O1 (configuration not stated),2.4,99.0,103.0,4.0,3.0,2.0,99.2,
Cc1noc(C)c1NC(=O)N(C)C[C@H]1Oc2ccc(NC(=O)Nc3ccc(C(F)(F)F)cc3)cc2C(=O)N([C@H](C)CO)C[C@@H]1C,-3.9,/,/,3.0,/,/,/,
O=C(CN1C(=O)C2C3C=CC(C3)C2C1=O)OCC(=O)c1ccc(Cl)c([N+](=O)[O-])c1 (configuration not stated),-2.9,110.0,104.0,0.0,9.0,/,/,
COc1ccccc1CNC(=O)c1cccc(S(=O)(=O)N2CCN(c3ccc(F)cc3)CC2)c1,-5.5,/,/,1.0,/,-2.0,101.1,
CCC(CC)C(=O)Nc1nnc(S(=O)(=O)Nc2ccccc2C)s1,1.3,100.0,100.0,0.0,3.0,/,/,
O=C(COC(=O)/C=C/c1ccco1)Nc1ncc(Cl)cc1Cl,2.4,92.0,89.0,60.0*,-4.0,9.7,100.0,
CC(c1ccco1)N(C(=O)C12CC3CC(CC(C)(C3)C1)C2)c1ccccn1 (configuration not stated),3.9,100.0,99.0,55.0*,2.0,-6.9,98.5,
C/C=C(\C)C(=O)NCCN1C2=NC[C@@H](C)N2C[C@H]1Cc1ccc(O)cc1,4.9,111.0,102.0,68.0*,9.0,-3.2,98.9,
CCOc1ccc(CCNC(=O)CCS(=O)(=O)c2ccc(Br)cc2)cc1OCC,-3.4,104.0,103.0,8.0,3.0,-0.9,96.4,Aptamer quench 1=-0.5;FAM quench PS1=99.0
C=C(C)C(=O)Nc1cccc(C2=NOC3(C2)C[C@@H](C(N)=O)N(C(=O)c2ccc(Cl)cc2)C3)c1 (some centres not stated),/,84.0,84.0,97.0*,-23.0,91.7*,99.1,Aptamer quench 1=5.2
O=[N+]([O-])c1ccc(Cl)c2c1C1C=CCC1C(c1ccccn1)N2 (configuration not stated),-3.4,98.0,100.0,1.0,-8.0,/,/,
COc1ccc2noc3c2c1C(=O)c1ccccc1-3,-555.0,/,/,12.0,/,/,/,
O=C(N/N=C/c1cccc(F)c1)c1c(O)c2ccccc2[nH]c1=O,2.8,89.0,94.0,70.0*,5.0,4.1,94.0,
CC[C@]12C(=O)N(C)C[C@H]([C@@H]3C(=O)N(C)C(=O)[C@@H]31)N2C(=O)c1ccc(Br)cc1,-1.6,/,/,/,/,/,/,
SMILES,Beta2AR agonist,MEKK2wt PB1 HTS,MEKK3 PB1 HTS,GRK2 aptamer HTS,MEKK2mut PB1 HTS,GRK2 CP1,FAM quench CP1,others
CN(C)c1nc(-c2ccccc2)c2cc(Cl)ccc2n1,12.1,89.0,97.0,6.0,0.0,/,/,
COc1ccccc1-[n+]1c(C)cc(/C=C2\Sc3ccccc3N2C)cc1C,i,79.0,91.0,68.0*,6.0,61.5*,162.4,Aptamer quench 1=-2
CN(C(=O)COC(=O)c1cccnc1Nc1cccc(C(F)(F)F)c1)C1CCS(=O)(=O)C1 (configuration not stated),-13.3,99.0,88.0,0.0,-1.0,-3.0,97.9,
O=C(NC(=S)NCCC1=CCCCC1)c1ccccc1Br,7.1,96.0,104.0,0.0,-3.0,/,/,
O=C(O)Cc1ccc(NC(=O)c2ccc(NC(=O)c3ccco3)cc2)cc1,-5.3,104.0,104.0,48.0*,7.0,0.7,98.0,
CC(C)Cn1c(N)c(C(=O)CSc2ccccc2)c(=O)n(C)c1=O,-6.3,98.0,100.0,47.0*,-1.0,-3.0,97.5,
N#C/C(=C\c1ccc(OC(=O)c2ccc(Br)s2)cc1)c1nc2ccccc2[nH]1,-16.6,100.0,101.0,0.0,0.0,/,/,
O=c1c2ccccc2nc(-c2ccco2)n1CCc1ccc(O)cc1,19.2,103.0,105.0,1.0,8.0,/,/,
CCC1(c2ccccc2)NC(=O)N(CC(=O)Nc2ccc(Cl)c(S(=O)(=O)N3CCCCC3)c2)C1=O (configuration not stated),11.4,/,/,1.0,/,/,/,
NS(=O)(=O)c1ccc(NC(=S)N2CCN(c3ccccc3Cl)CC2)cc1,1.4,100.0,99.0,48.0*,-1.0,/,/,GRK2 CP2=1.6;FAM quench CP2=334.0
Cn1nc(C(=O)NNC(=O)c2cccc(Cl)c2)ccc1=O,1.8,/,/,0.0,/,/,/,
Cc1cccc(C(=O)N[C@H](C(=O)OCC(=O)NC(=O)c2cccn2C)C(C)C)c1,4.3,106.0,110.0,5.0,1.0,/,/,
Cc1cc(Nc2ccc(O)cc2)ccc1N,/,/,/,0.0,/,/,/,

# Bioassay records as filed in PubChem BioAssay.
